Screening data deposited in PubChem BioAssay by Sanford-Burnham Center for Chemical Genomics.
Shown are actives, neighbours in structure and some others; about 3.2% of the full set was active somewhere.
CRFR2-BP ag: agonists of human CRF-binding protein/CRF-R2 receptor complex; HEK293 CRF-R2/CRF-BP, calcium dye fluorescence (FLIPR); percent of saturating CRF peptide response; activation, % at 13.2 µM; actives 0.46% (n = 350,000); AID 588473;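 active means activation of at least 50%, plus an integration ratio under a set limit after plate pattern correction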;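 further: plate controls were neutral control wells without compound for no effect and CRF at EC100 for full effect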
Cardio protect: protects H9c2 cardiomyocytes from peroxide injury; H2O2 injury protection, ATPLite, 2 h; actives 0.63% (n = 360,000); protection from H2O2 cell death, % at 20 µM;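 active means compounds giving at least 50% protection of heart cells from peroxide-induced death in the single-dose screen, raw or plate-pattern-corrected value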;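 further: 0% = DMSO wells with peroxide and 100% = DMSO wells without peroxide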
CRFBP-R2 block: CRF-BP/CRF-R2 complex antagonism; actives 0.59% (n = 350,000); inhibition, % at 11.8 µM; HEK293 CRF-R2/CRF-BP, CRF-induced calcium fluorescence;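 active means inhibition of the ligand-induced calcium signal above about 50% at the single tested concentration, limit read from the data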
FAS-TE inh: FAS thioesterase (human) inhibition; P49327; recombinant FAS-TE, OMFH fluorogenic substrate, fluorescence endpoint; inhibition, % at 15 µM; AID 602261; actives 0.67% (n = 360,000);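 active means compounds whose normalised, plate-corrected inhibition of enzyme fluorescence in the single-dose primary screen is 50% or more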;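 further: 0% = DMSO with enzyme and 100% = substrate without enzyme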
aDG glyco up: alpha-DG glycosylation activation. actives 0.22% (n = 360,000). Pro5-aDG cells, alpha-DG glycosylation AlphaScreen (IIH6); 0% Pro5, 100% B10-LARGE cell signal. AID 624168. activation, % at 10 µM;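 active means activation of at least 8% versus controls, or a plate z-score of at least 8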;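 further: Pro5 are CHO cells carrying HIG-tagged alpha-DG that lacks glycosylation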
PfGluPho inh: PfG6PD (Plasmodium falciparum) enzyme inhibition; PfGluPho enzyme, NADPH resazurin-diaphorase fluorescence; AID 504690; actives 0.78% (n = 350,000); inhibition, % at 20 µM;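 active means inhibition reaching at least a set limit at 20 µM in the primary screen, cut at about 59% in these data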;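 further: 0% = DMSO wells with substrate and 100% = DMSO wells lacking glucose-6-phosphate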
PfG6PD confirm: PfG6PD inhibition, single-dose confirmed; shares compounds with PfGluPho inh; actives 34% (n = 2,400); inhibition, % at 20 µM; recombinant PfGluPho, NADPH-diaphorase-resazurin fluorescence;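 active means inhibition of at least 50% at 20 µM in any single replicate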;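 further: 0% = DMSO with substrate and 100% = DMSO lacking glucose-6-phosphate substrate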
Diaphorase 10uM: counter-screen for P. falciparum G6PD inhibitors: diaphorase inhibitors, oxidizers. diaphorase-coupled resazurin reduction, fluorescence, NADPH 10 uM. shares compounds with PfGluPho inh. inhibition, % at 20 µM. actives 39% (n = 820);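 active means average inhibition reaching 50% or more with the compound at 20 µM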;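 further: resorufin red fluorescence formed as diaphorase reduces resazurin using NADPH; 0% = DMSO with enzyme and 100% = DMSO without enzyme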
Diaph ctr 30uM: diaphorase inhibition or oxidation at 30 uM NADPH; shares compounds with PfGluPho inh; Diaphorase/resazurin coupled assay, resorufin fluorescence; inhibition, % at 20 µM; actives 29% (n = 820); AID 504863;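 active means inhibition averaging 50% or more, tested at 20 µM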;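 further: 0% = DMSO with enzyme and 100% = DMSO wells lacking diaphorase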
Active calls of the source: *; nt = not tested or not shown.

SMILES | CRFR2-BP ag | Cardio protect | CRFBP-R2 block | FAS-TE inh | aDG glyco up | PfGluPho inh | PfG6PD confirm | others
O=C(NCCc1ccccc1F)C1CC(=O)N(c2ccc3c(c2)OCCO3)C1 (stereo unspecified) | 0 | 5 | -2 | 0 | 0 | 0 | nt
O=C(Nc1ccc(NC(=O)c2ccccc2)c2ccccc12)c1ccccc1 | 0 | -2 | 21 | -5 | 0 | -15 | nt
O=C1C=CC(=O)N1c1ccc2c(c1)Cc1cc(F)ccc1-2 | 3 | -20 | -4 | 18 | 0 | 84* | 45
CCOCCCNC(=O)C(Cc1ccccc1)NC(=O)c1ccco1 (stereo unspecified) | -1 | 1 | -24 | -7 | 0 | -5 | nt
Cc1cc(/C=C2\Cc3ccccc3C2=O)c(C)n1-c1ccccc1 | 16 | -30 | -96 | 15 | 0 | 59* | 15
Cc1c(N)c(C(C)(C)C)cc(C(C)(C)C)c1[N+](=O)[O-] | -2 | -10 | -21 | 30 | 0 | -1 | nt
CN1CCc2c(sc(/N=C/c3c[nH]c4ccccc34)c2C#N)C1 | 8 | 4 | 13 | -30 | 0 | 29 | nt
COc1ccc(C2CC(=O)N3CN(Cc4ccco4)CSC3=C2C#N)cc1 (stereo unspecified) | -1 | 3 | 9 | -3 | 0 | 59* | 7
CC1(OC(=O)C2CCCC2)C(=O)C=C2C=C(c3ccsc3)N(CCc3c[nH]c4ccccc34)C=C2C1=O (stereo unspecified) | 0 | -17 | 6 | -4 | 0 | 78* | 66* | Diaphorase 10uM=5;Diaph ctr 30uM=8
Cc1ccc(F)cc1NC(=O)COC(=O)C1CCN(c2ccc(C(F)(F)F)cn2)CC1 | 3 | -5 | 2 | 22 | 0 | 26 | nt
Cc1cc(NC(=O)CSc2nnc(C(F)(F)F)n2C)no1 | -3 | 2 | -5 | -7 | 0 | 2 | nt
CCOC(=O)C1=C(C)Nc2nc(=S)[nH]n2C1c1ccc(Cl)cc1 (stereo unspecified) | -1 | 5 | -20 | -5 | 0 | 61* | 19
COCCOC(=O)c1[nH]c2c(c1C)C(=O)CC(c1cc(OC)ccc1OC)C2 (stereo unspecified) | -2 | 38 | -16 | -7 | 0 | 2 | nt
O=C(CSc1nnc2c(n1)[nH]c1ccccc12)Nc1cccc(S(=O)(=O)N2CCOCC2)c1 | -4 | -6 | 4 | 1 | 0 | 62* | 16
CC1CCc2nc3sc4c(c3c(N)c2C1)CCCC4 (stereo unspecified) | 0 | -16 | -5 | 4 | 2 | 91* | 41
COc1ccc(C(=O)c2c(C(F)(F)F)oc3c2C(=O)c2ccccc2C3=O)cc1 | 1 | -33 | 17 | 26 | 1 | 76* | 35* | Diaphorase 10uM=28;Diaph ctr 30uM=32
CCOC(=O)/C(=N/Nc1ccccc1)N1CCCc2ccccc21 | -1 | -2 | -8 | 32 | 0 | 95* | 33
Cc1ccc(N=Cc2ccc[nH]2)c(O)c1 | 5 | -11 | -14 | -7 | 1 | 77* | 40
Brc1ccc2nc(C3CCCCC3)c(CC3CCCCC3)n2c1 | nt | -6 | nt | 15 | 0 | nt | nt
CC(=O)Nc1cc(-c2ccc(N3CCN(C)CC3)cc2)cn2c(-c3cccc(C(C)=O)c3)cnc12 | nt | 4 | nt | -3 | 0 | nt | nt
O=C(OCC(=O)N1CCC(Cc2ccccc2)CC1)c1cc(Br)ccc1O | 1 | -13 | 5 | 46 | 0 | 1 | nt
COc1cc(CN2CCCC(C(=O)c3ccc4c5c(cccc35)CC4)C2)cc(OC)c1O (stereo unspecified) | -2 | -12 | -17 | -6 | 0 | 74* | 79* | Diaphorase 10uM=16;Diaph ctr 30uM=0
CCN(CC(=O)Nc1c(F)cccc1F)C(=O)CCCc1nc2ccccc2c(=O)[nH]1 | 1 | 26 | -2 | -6 | 0 | -5 | nt
CCOc1ccc2nc(NC(=O)c3ccoc3C)sc2c1 | 0 | -30 | 32 | 11 | 0 | 1 | nt
Cc1ccc(COC(=O)c2cc(S(=O)(=O)N3CCOCC3)ccc2C)cc1 | 1 | -6 | -4 | 34 | 0 | 5 | nt
SMILES | CRFR2-BP ag | Cardio protect | CRFBP-R2 block | FAS-TE inh | aDG glyco up | PfGluPho inh | PfG6PD confirm | others
O=C(NNC(=O)c1ccccc1O)c1ccc(NS(=O)(=O)c2ccc(F)c(F)c2)cc1 | 0 | 22 | -3 | 3 | 0 | -44 | nt
O=C(OCC(O)CO)c1ccccc1Nc1ccnc2cc(Cl)ccc12 (stereo unspecified) | 2 | 13 | 8 | 10 | 0 | 82* | 31
O=C(Oc1c(Br)cc(C(=S)N2CCOCC2)cc1Br)c1ccc(Cl)cc1 | -1 | -22 | 12 | 21 | 0 | 67* | 9
COc1ccc(-c2noc(CCC(=O)N3CCN(c4ccccc4F)CC3)n2)cc1 | -4 | -6 | 9 | 18 | 0 | -10 | nt
C[C@@H]1CN([C@@H](C)CO)C(=O)c2cc(C#CC3CCCCC3)cnc2O[C@@H]1CN(C)S(=O)(=O)c1ccc(F)cc1 | 3 | 3 | -11 | 19 | 0 | 66* | 10
CC(=O)c1cccc(NC(=O)c2cnn(-c3ccccc3)c2C)c1 | 4 | -7 | -4 | -2 | 1 | 75* | 51* | Diaphorase 10uM=41;Diaph ctr 30uM=35
O=[N+]([O-])c1ccc(Nc2cccc3c2[nH]c2c(-c4ccccc4)nccc23)c([N+](=O)[O-])c1 | -2 | 11 | 10 | 41 | 0 | 84* | 26
Cn1c(=O)c2[nH]c(-c3ccccc3)c(O)c2n(C)c1=O | 70* | -9 | -43 | -15 | 1 | 71* | 59* | Diaphorase 10uM=-2;Diaph ctr 30uM=10
CN(C(=O)c1sc2nc(N3CCCC3)c3c(c2c1N)CC(C)(C)OC3)c1ccccc1 | -1 | 12 | -10 | 20 | 0 | 66* | -3
CCC(NC(=O)c1ccc([N+](=O)[O-])cc1[N+](=O)[O-])c1ccccc1 (stereo unspecified) | 0 | 3 | 2 | 41 | 0 | -16 | nt
CN(C(=O)CSc1nc2[nH]ncc2c(=O)[nH]1)c1ccccc1 | 0 | 13 | 2 | -7 | 0 | 0 | nt
COc1cc(C(=O)Nc2ccc3nc(N4CCOCC4)sc3c2)cc(OC)c1OC | 0 | 16 | -3 | 1 | 0 | 6 | nt
